According to PubChem BioAssay AID1159580 (chemical genetic matrix, 2015):
Where “and” joins values, the source holds several entries; their conditions need not be identical. Identical values can stand only once. About 2,000 (36%) of roughly 5,500 compounds were called active. About 18% were inconclusive and are not listed. Rule as the data show it: active = normalized growth mostly below about 0.91 (no sharp cut-off); inconclusive = no clear call, values can overlap the other calls; inactive = mostly above about 0.92. This is one part of the list.

Assay: chemical genetic growth profiling, strain panel (AID 1159580);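 also: tested at 20 µM; growth read once vehicle control cultures reached saturation at 30 °C; 1 = growth at the plate median or of vehicle wells; lower values mean less growth of the strain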
Conditions: growth OD

Measured: normalized growth

NS(=O)(=O)c1cc2c(cc1Cl)NC=NS2(=O)=O
inactive: S. cerevisiae deletion strains, locus YJR075W, strain HOC1, active compounds read low 1.02 | S. cerevisiae deletion strains, locus YKL009W, strain mrt4, active compounds read low 1.02 | S. cerevisiae deletion strains, locus YKL068W, active compounds read low 0.998 | S. cerevisiae deletion strains, locus YKL085W, strain MDH1 (second series), active compounds read low 0.998 | S. cerevisiae deletion strains, locus YKL085W, strain MDH1, active compounds read low 0.998 | S. cerevisiae deletion strains, locus YKL160W, strain elf1, active compounds read low 1.01 | S. cerevisiae deletion strains, locus YKL190W, strain CNB1, active compounds read low 1.01 | S. cerevisiae deletion strains, locus YKR001C, strain vps1, active compounds read low 0.988 | S. cerevisiae deletion strains, locus YKR026C, strain gcn3, active compounds read low 0.98 | S. cerevisiae deletion strains, locus YKR091W, strain srl3, active compounds read low 1.01 | S. cerevisiae deletion strains, locus YLL001W, strain dnm1, active compounds read low 1.01 | S. cerevisiae deletion strains, locus YLL026W, active compounds read low 0.99 | S. cerevisiae deletion strains, locus YLL041C, strain sdh2, active compounds read low 1 | S. cerevisiae deletion strains, locus YLR027C, strain aat2, active compounds read low 1.01 | S. cerevisiae deletion strains, locus YLR039C, strain RIC1, active compounds read low 1.02 | S. cerevisiae deletion strains, locus YLR058C, strain SHM2, active compounds read low 1.01 | S. cerevisiae deletion strains, locus YLR102C, strain apc9, active compounds read low 0.99 | S. cerevisiae deletion strains, locus YLR113W, strain HOG1, active compounds read low 0.939 | S. cerevisiae deletion strains, locus YLR221C, strain rsa3, active compounds read low 0.994 | S. cerevisiae deletion strains, locus YLR258W, strain gsy2, active compounds read low 1.01 | S. cerevisiae deletion strains, locus YLR262C, strain YPT6 (second series), active compounds read low 1 | S. cerevisiae deletion strains, locus YLR262C, strain YPT6, active compounds read low 1.02 | S. cerevisiae deletion strains, locus YLR268W, strain sec22, active compounds read low 0.996 | S. cerevisiae deletion strains, locus YLR320W, strain mms22, active compounds read low 0.988 | S. cerevisiae deletion strains, locus YLR330W, strain CHS5, active compounds read low 1.01 | S. cerevisiae deletion strains, locus YLR342W, strain FKS1 (second series), active compounds read low 1.02 | S. cerevisiae deletion strains, locus YLR342W, strain FKS1, active compounds read low 0.999 | S. cerevisiae deletion strains, locus YLR357W, strain rsc2, active compounds read low 0.985 | S. cerevisiae deletion strains, locus YLR370C, strain arc18, active compounds read low 1 | S. cerevisiae deletion strains, locus YLR371W, strain rom2, active compounds read low 0.997 | S. cerevisiae deletion strains, locus YLR384C, strain iki3, active compounds read low 1.01 | S. cerevisiae deletion strains, locus YLR418C, strain cdc73, active compounds read low 1.02 | S. cerevisiae deletion strains, locus YML016C, strain PPZ1, active compounds read low 1 | S. cerevisiae deletion strains, locus YML032C, strain rad52, active compounds read low 0.982 | S. cerevisiae deletion strains, locus YML120C, strain ndi1, active compounds read low 0.994 | S. cerevisiae deletion strains, locus YML124C, strain tub3, active compounds read low 0.996 | S. cerevisiae deletion strains, locus YMR058W, strain fet3, active compounds read low 1 | S. cerevisiae deletion strains, locus YMR078C, strain ctf18, active compounds read low 0.984 | S. cerevisiae deletion strains, locus YMR125W, strain sto1, active compounds read low 0.998 | S. cerevisiae deletion strains, locus YMR129W, active compounds read low 1 | S. cerevisiae deletion strains, locus YMR205C, strain PFK2, active compounds read low 1 | S. cerevisiae deletion strains, locus YMR223W, strain ubp8, active compounds read low 1 | S. cerevisiae deletion strains, locus YMR231W, strain pep5, active compounds read low 0.999 | S. cerevisiae deletion strains, locus YMR263W, strain SAP30, active compounds read low 1.02 and 0.996 | S. cerevisiae deletion strains, locus YMR307W, strain GAS1, active compounds read low 0.978 and 1.01 | S. cerevisiae deletion strains, locus YNL067W, strain RPL9B, active compounds read low 1.01 | S. cerevisiae deletion strains, locus YNL071W, strain lat1, active compounds read low 0.999 | S. cerevisiae deletion strains, locus YNL128W, strain TEP1, active compounds read low 1.02 | S. cerevisiae deletion strains, locus YNL153C, strain GIM3, active compounds read low 1.02 | S. cerevisiae deletion strains, locus YNL175C, strain NOP13, active compounds read low 0.975 | S. cerevisiae deletion strains, locus YNL183C, strain NPR1, active compounds read low 0.907 | S. cerevisiae deletion strains, locus YNL197C, strain WHI3, active compounds read low 0.969 | S. cerevisiae deletion strains, locus YNL209W, strain ssb2, active compounds read low 1.01 | S. cerevisiae deletion strains, locus YNL224C, strain SQS1, active compounds read low 0.987 | S. cerevisiae deletion strains, locus YNL233W, strain BNI4, active compounds read low 1.02 | S. cerevisiae deletion strains, locus YNL248C, strain rpa49, active compounds read low 1.04 | S. cerevisiae deletion strains, locus YNL250W, strain rad50, active compounds read low 0.989 | S. cerevisiae deletion strains, locus YNL271C, strain bni1, active compounds read low 0.982 | S. cerevisiae deletion strains, locus YNL298W, strain CLA4, active compounds read low 1 | S. cerevisiae deletion strains, locus YNL307C, strain MCK1, active compounds read low 1.01 | S. cerevisiae deletion strains, locus YNL322C, strain KRE1 (second series), active compounds read low 1.01 | S. cerevisiae deletion strains, locus YNL322C, strain KRE1, active compounds read low 1.01 | S. cerevisiae deletion strains, locus YNR049C, strain mso1, active compounds read low 1.01 | S. cerevisiae deletion strains, locus YNR052C, strain pop2, active compounds read low 0.996 | S. cerevisiae deletion strains, locus YOL006C, strain TOP1, active compounds read low 1.05 | S. cerevisiae deletion strains, locus YOL012C, strain htz1 0.596 | S. cerevisiae deletion strains, locus YOL147C, strain pex11, active compounds read low 1 | S. cerevisiae deletion strains, locus YOR001W, strain rrp6, active compounds read low 1.02 | S. cerevisiae deletion strains, locus YOR061W, strain CKA2, active compounds read low 1.01 | S. cerevisiae deletion strains, locus YOR069W, strain VPS5, active compounds read low 1 | S. cerevisiae deletion strains, locus YOR070C, strain gyp1, active compounds read low 1.01 | S. cerevisiae deletion strains, locus YOR080W, strain dia2, active compounds read low 0.986 | S. cerevisiae deletion strains, locus YOR083W, strain WHI5 (second series), active compounds read low 0.968 | S. cerevisiae deletion strains, locus YOR083W, strain WHI5, active compounds read low 0.989 | S. cerevisiae deletion strains, locus YOR106W, strain vam3, active compounds read low 1 | S. cerevisiae deletion strains, locus YOR136W, strain idh2, active compounds read low 0.999 | S. cerevisiae deletion strains, locus YOR144C, strain elg1, active compounds read low 0.998 | S. cerevisiae deletion strains, locus YOR184W, strain ser1, active compounds read low 1 | S. cerevisiae deletion strains, locus YOR231W, strain MKK1, active compounds read low 0.979 | S. cerevisiae deletion strains, locus YOR265W, strain rbl2, active compounds read low 1 | S. cerevisiae deletion strains, locus YOR270C, strain vph1, active compounds read low 1.02 | S. cerevisiae deletion strains, locus YOR290C, strain snf2, active compounds read low 0.996 | S. cerevisiae deletion strains, locus YOR316C, strain cot1, active compounds read low 1 | S. cerevisiae deletion strains, locus YPL051W, strain arl3, active compounds read low 1 | S. cerevisiae deletion strains, locus YPL055C, strain LGE1, active compounds read low 1.04 and 0.991 | S. cerevisiae deletion strains, locus YPL078C, strain atp4, active compounds read low 1 | S. cerevisiae deletion strains, locus YPL106C, strain sse1, active compounds read low 1.01 | S. cerevisiae deletion strains, locus YPL240C, strain hsp82, active compounds read low 1 | S. cerevisiae deletion strains, locus YPL241C, strain CIN2, active compounds read low 1.01 | S. cerevisiae deletion strains, locus YPL256C, strain CLN2, active compounds read low 0.932 | S. cerevisiae deletion strains, locus YPR119W, strain clb2, active compounds read low 0.997 | S. cerevisiae deletion strains, locus YPR141C, strain kar3, active compounds read low 0.997 | S. cerevisiae deletion strains, locus YPR163C, strain tif3, active compounds read low 0.998 | S. cerevisiae deletion strains, locus YPR167C, strain met16, active compounds read low 1 | S. cerevisiae deletion strains, strain wtn01, active compounds read low 1 | S. cerevisiae strains, strain wild type, active compounds read low 1.02
